# Compound activity as filed in PubChem.
# Hits are enriched below; roughly 19% of the tested compounds scored in any of these assays.
# HT1080 IDH1KD tx: HT-1080 IDH1 knockdown cell toxicity (counter line). HT-1080 IDH1 knockdown viability, ATP luminescence, 48 h. actives 2% (n = 360,000). Potency, µM (titrated, usually from 46.1 µM), without a hit: at the top dose activity, negative = toxicity, usual class: cytotoxic;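 also: 0% = DMSO wells and -100% = cell-free medium wells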
#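 Cytotoxicity counter-line: IDH1KD HT-1080, 48 h, CellTiter-Glo. Curves classed by r2, magnitude and activity.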
# KB-V1 MDR tox: kills drug-selected multidrug resistant KB-V1 cells; KB-V1 MDR cells viability, CellTiter-Glo, 72 h; Potency, µM (series often up to 46.1 µM), hits mostly cytotoxic; actives 3.4% (n = 400,000); also: nearly all actives have a fitted effect of over 60% in size
#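 KB-V1, DMEM (no phenol red) + 10% FBS; cpd pin-transferred, titration series; 72 h, 37 degrees C; CellTiter-Glo, luminescence. Data normalized, curve-fit.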
# HT1080-NT tox: kills 2HG-producing HT-1080-NT fibrosarcoma cells; Potency, µM (doses to about 46.1 µM), for the others: at the highest dose activity, negative = less viability, most hits filed as cytotoxic; HT-1080-NT fibrosarcoma viability, CellTiter-Glo ATP luminescence, 48 h; AID 686970; actives 1.6% (n = 360,000);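 also: NT is the 2HG producing partner of a matched IDH1 knockdown line; 0% = DMSO-treated cells and -100% = media-only wells without cells; nearly all actives have a fitted effect of over 55% in size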
#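 A 48-hour cytotoxicity screen used HT-1080-NT cells plated 2 hours before compound delivery. ATP-based CellTiter-Glo luminescence measured viability, normalized to DMSO and no-cell controls.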
# KB-3-1 tox: kills parental KB-3-1 adenocarcinoma cells. KB-3-1 viability, CellTiter-Glo ATP luminescence, 72 h. Potency, µM (highest dose often 46.1 µM), most hits filed as cytotoxic. actives 1.4% (n = 400,000); also: nearly all actives have a fitted effect of over 60% in size
#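 Multi-concentration cytotoxicity screen in KB-3-1 cells grown in DMEM lacking phenol red with 10% FBS. After 72 h at 37 °C with compound, ATP-dependent luminescence was recorded.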
# DT40 TDP1 CPT: growth inhibition of DT40 Tdp1-/-;hTDP1 cells with camptothecin (screen for TDP1 inhibitors). chicken DT40 Tdp1-/-;hTDP1 cells + 20 nM CPT, ATP luminescence, 48 h. Potency, µM (titrated, usually from 46.2 µM), inactives show at the highest dose activity change, negative = growth inhibition, most hits filed as inhibitors. actives 12% (n = 420,000). AID 686979; also: nearly all actives have a fitted effect of over 55% in size
#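 Chicken DT40 Tdp1-/- cells complemented with human TDP1, 400 cells/well, exposed to compounds plus 20 nM camptothecin for at least 48 h at 37 C; viability read as ATP content by CellTiter-Glo luminescence.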
# TDP1 cell noCPT: qHTS for Inhibitors of human tyrosyl-DNA phosphodiesterase 1 (TDP1): qHTS in cells in absence of CPT | DT40 Tdp1-/- hTDP1 cells, no CPT, ATP luminescence, 48 h | actives 15% (n = 420,000) | Potency, µM (top dose mostly 46.2 µM), without a hit: at the top dose activity change, negative = growth inhibition, actives largely listed as inhibitors; also: nearly all actives have a fitted effect of over 55% in size
#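 Compound effects on proliferation are scored in DT40 Tdp1-/-;hTDP1 cells in the absence of CPT. ATP levels (CellTiter-Glo luminescence) are recorded after a ≥48 hr, 37 °C incubation.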
# * hit, by the source's call; i = inactive; ? = inconclusive; / = no result shown; [ ] = dose if it differs, or a comment. Calls follow the shape of the dose curve; as a rule, active = well fitted curve in the direction sought with a large enough effect; inconclusive = small, poorly fitted or top-dose-only effect, or another doubt; inactive = no such curve, though single readings can be large; an effect the other way counts as inactive or inconclusive. Unless noted, % is scaled to controls: 0 for no effect and ±100 for the full control effect; potency is read from the fitted curve at half-maximal effect.
SMILES,HT1080 IDH1KD tx,KB-V1 MDR tox,HT1080-NT tox,KB-3-1 tox,DT40 TDP1 CPT,TDP1 cell noCPT
O=C1OC(OC(=O)c2cccnc2Nc2cccc(C(F)(F)F)c2)c2ccccc21 (configuration not stated),/,/,/,/,-10%,4%
Cc1oc(-c2ccccc2F)nc1CN1CCC(C(=O)NCCc2ccccc2)CC1,/,i,/,i,?,?
COc1cc(/C=N/NC(=O)CNC(=O)c2ccncc2)ccc1O,14%,i,5%,i,7%,16%
CC(C)C[C@H](NC(=O)c1[nH]cnc1C(=O)Nc1ccccc1F)C(=O)OC(C)(C)C,?,?,-23%,?,-89%,23µM*
CCCCNc1c(-c2ccc(SC(C)CC)c(OC)c2)nc2ccc(Cl)cn12 (configuration not stated),0%,i,6%,i,26µM*,21µM*
C(=C\c1ccccc1)/CN1CCN(C(c2nnnn2C2CCCC2)C2CC2)CC1 (configuration not stated),-8%,i,-10%,i,18µM*,13µM*
CC1(C(=O)NS(=O)(=O)C2CC2)CCCN(C(=O)c2ccc(F)cc2Cl)C1 (configuration not stated),20%,i,15%,i,?,1.5µM*
CCCn1c(=N)c(S(=O)(=O)c2ccc(F)cc2)cc2c(=O)n3cccc(C)c3nc21,5%,i,20%,i,?,-28%
COc1ccc(CNC(=O)CN(c2ccc(C)cc2)S(=O)(=O)c2c(C)n[nH]c2C)cc1,/,i,/,i,-11%,?
CCSc1nc2ccc(C)cc2cc1C#N,3%,i,19%,i,0%,1%
COc1ccc(CCC(=O)N2CCN(S(=O)(=O)c3ccc4ccccc4c3)CC2)cc1,-16%,i,-12%,i,-4%,?
CCOC(=O)C1=C(C)NC(=O)NC1C (configuration not stated),?,i,8%,i,-18%,-10%
CCN(c1ccc(OC)cc1)S(=O)(=O)c1ccc2[nH]c3c(c2c1)CCCCC3,/,18µM*,/,8.2µM*,/,/
CN(Cc1c(C(=O)N(C)Cc2ccccc2)nc2ccccn12)CC1Cc2ccccc2O1 (configuration not stated),-3%,?,0%,i,18µM*,15µM*
O=C(CN(c1cccc(C(F)(F)F)c1)S(=O)(=O)c1ccc(Cl)c([N+](=O)[O-])c1)NCc1ccccc1,-2%,i,-1%,i,-23%,?
COCCCNc1nc(NCc2cccc(Cl)c2)c2cnn(C)c2n1,/,?,/,?,?,18µM*
CC(C)(C)c1ccc(C(=O)N2CCC2(C)C(=O)Nc2cccc3ncccc23)cc1 (configuration not stated),-28%,i,-7%,i,23µM*,21µM*
COc1cc(/C=C2/C(=N)N3C(c4ccccc4)=CSC3=NC2=O)ccc1OCC(=O)O,16%,i,14%,i,21µM*,15µM*
CCCC(=O)N(Cc1cc2cccc(C)c2[nH]c1=O)c1ccccc1OC,13%[9.24 µM],i,7%,i,?,?
Cc1ccc(S(=O)(=O)Nc2ccc3c(c2)C(=O)N([C@H](C)CO)C[C@H](C)[C@H](CN(C)C(=O)Nc2cccc4ccccc24)OCCCC[C@@H](C)O3)cc1,-18%,?,-10%,i,21µM*,15µM*
N=C1/C(=C\c2ccc(-c3ccc(C(=O)O)cc3)o2)C(=O)N=C2SC=C(c3ccccc3)N12,7%,i,-2%,i,?,?
CCOC(=O)c1cnn(CCOC(=O)c2ccccc2)c1NC(=O)c1ccccc1,-6%,10µM*,-1%,i,-8%,?
O=C(CN1C(=O)NC2(CCCC2)C1=O)Nc1cc(Cl)ccc1N1CCOCC1,1%,?,2%,i,4%,6%
CC(NC(=O)CN(c1cccc(C(F)(F)F)c1)S(=O)(=O)c1ccc(Cl)c([N+](=O)[O-])c1)c1ccccc1 (configuration not stated),18µM*,?,23µM*,?,4.6µM*,9.2µM*
CCc1nc2ccc(C(=O)N(CC)CCN(C)C)cn2c1N(C)C(=O)C1CCCCC1,7%,i,26%,i,10%,0%
